Key:
Assay in all cases: PBM binding z-score (relative to random genomic background probes); higher = stronger binding; sequences stand for … in GC…GCGATTGACAGCGTAGAATGAAGG
[1] = system: FXR:RXRa (NR concentration 270 nM, RXRa partner concentration 90 nM)
Method in brief: (§1)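 Binding z-scores were set against random background probes. The data came from custom Agilent 4×180K protein-binding microarrays carrying double-stranded probes with 34-nt variable regions, incubated 1 h with ligand-free nuclear receptor dimers. Partner-specific antibodies detected binding, and scanned fluorescence was regression-normalized.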

[2] = system: LXRa:RXRa (NR concentration 270 nM, RXRa partner concentration 90 nM)
Method in brief: as §1

[3] = system: LXRa homodimer (NR concentration 270 nM)
Method in brief: as §1

[4] = system: LXRb:RXRa (NR concentration 270 nM, RXRa partner concentration 90 nM)
Method in brief: as §1

[5] = system: LXRb homodimer (NR concentration 270 nM)
Method in brief: as §1

[6] = system: PPARa:RXRa (NR concentration 270 nM, RXRa partner concentration 90 nM)
Method in brief: as §1

[7] = system: PPARg:RXRa (NR concentration 180 nM, RXRa partner concentration 90 nM)
Method in brief: as §1

[8] = system: PPARg:RXRa 270nM:90nM, anti-RXR (NR concentration 270 nM, RXRa partner concentration 90 nM)
Method in brief: as §1

[9] = system: PPARg:RXRa 30nM:10nM, anti-RXR (NR concentration 30 nM, RXRa partner concentration 10 nM)
Method in brief: as §1

[10] = system: PPARg:RXRa 90nM:30nM, anti-RXR (NR concentration 90 nM, RXRa partner concentration 30 nM)
Method in brief: as §1

[11] = system: PPARg:RXRa DBDmut IVT, anti-RXR (DBD mutation: RXRa K156A/R161A, NR concentration 270 nM, RXRa partner concentration 90 nM)
Method in brief: as §1

[12] = system: PPARg:RXRa IVT, anti-PPARg (NR concentration 270 nM, RXRa partner concentration 90 nM)
Method in brief: as §1

[13] = system: PPARg DBDmut:RXRa IVT, anti-PPARg (DBD mutation: PPARg1 K132A/R137A, NR concentration 270 nM, RXRa partner concentration 90 nM)
Method in brief: as §1

[14] = system: PPARg DBDmut IVT, anti-PPARg (DBD mutation: PPARg1 K132A/R137A, NR concentration 270 nM)
Method in brief: as §1

[15] = system: PPARg homodimer (NR concentration 180 nM)
Method in brief: as §1

[16] = system: PXR:RXRa (NR concentration 270 nM, RXRa partner concentration 90 nM)
Method in brief: as §1

[17] = system: PXR homodimer (NR concentration 270 nM)
Method in brief: as §1

[18] = system: RARa:RXR (NR concentration 270 nM, RXRa partner concentration 90 nM)
Method in brief: as §1

[19] = system: RARa homodimer (NR concentration 270 nM)
Method in brief: as §1

[20] = system: RARb:RXRa (NR concentration 270 nM, RXRa partner concentration 90 nM)
Method in brief: as §1

Sequence	PBM binding z-score [1]	PBM binding z-score [2]	PBM binding z-score [3]	PBM binding z-score [4]	PBM binding z-score [5]	PBM binding z-score [6]	PBM binding z-score [7]	PBM binding z-score [8]	PBM binding z-score [9]	PBM binding z-score [10]	PBM binding z-score [11]	PBM binding z-score [12]	PBM binding z-score [13]	PBM binding z-score [14]	PBM binding z-score [15]	PBM binding z-score [16]	PBM binding z-score [17]	PBM binding z-score [18]	PBM binding z-score [19]	PBM binding z-score [20]
GCTTGTAGATCAAGGTTAAGAAGGACTAAGCTAA	0.204	0.416	-0.49	0.546	-1.11	1.38	0.945	2.08	0.323	1.79	1.59	0.939	-0.676	0.139	-0.16	0.306	-0.0751	0.701	-0.375	0.923
ATTGAAAGGTCGTGAGGTGAGTATACAGAAAGGC	5.67	4.67	0.73	3.49	1.2	5.38	4.88	5.01	2.23	3.64	0.728	3.15	1.53	1.68	2.07	3.07	0.914	4.27	1.15	4.3
CCTTACGGGTCACTGACAGGCTATAGCATTTGGA	4.95	3.52	-0.0559	3.1	-0.0175	4.91	3.88	4.36	1.54	2.83	3.84	3.67	0.647	-0.225	2.27	2.94	-0.147	3.69	0.758	3.76
GATACAGGGTCAGCTAGAGGCCAGAGTTTGGAAA	4.24	2.73	-0.116	2.49	-0.678	4.08	3.23	3.01	0.716	2.22	1.39	2.54	0.152	-1.06	3.41	3.41	0.149	4.26	0.417	4.06
GTACCAAGCTGAATAGGTCGTTGATGAGTAGGCG	-0.533	-0.288	-0.35	-0.237	-1.03	0.192	0.271	0.0324	-0.305	-0.334	-0.646	-0.114	-1.16	-0.822	-1.1	-0.255	-0.471	0.235	-0.336	0.0822
GCATATAGGCAATACAAGGTGAAAGTCCGATTGT	0.177	0.0524	-0.175	0.343	-0.636	1.12	0.804	0.669	0.415	0.712	1.94	1.46	0.326	-0.0602	-0.222	0.231	0.012	0.876	-0.301	0.172
TCTTGCAGATCAAGCAGGTTAAGAAAGCCTGAGT	-0.529	0.00259	-0.304	0.157	-0.667	0.293	-0.508	0.302	1.76	1.14	0.549	-0.312	-0.516	-0.801	-0.945	0.199	-0.285	0.324	-1.11	-0.136
TGTCAAAGTTCAAAGGTAACATAAGTATCCACAC	7.47	6.45	4.6	5.05	2.12	6.03	8.82	7.65	5.46	7.34	0.298	4.93	1.53	2.04	3.31	5.72	4.18	6.28	1.65	5.24
CTCGAAAGGTCGTGCTCAGGTGAGTTTACCAAAC	5.01	4.08	0.0619	3.31	0.366	4.6	1.98	3.86	1.67	2.65	0.999	1.89	0.777	0.0952	3.04	3.93	1.33	4.47	0.43	3.79
GCTGCTAGGTCAGGTTGGTCACCTAACGGGTACG	1.01	0.907	-0.299	0.43	-0.281	1.56	0.627	1.15	-0.264	0.22	2.48	2.8	-1.27	-1.36	0.888	0.48	-0.213	1.27	0.0555	3.39
CAAACTAGGTCAAGGTCACAGTCGGTTTGTGCCA	6.76	5.24	3.28	4.15	0.607	6.25	9.88	8.18	6.72	8.13	8.39	8.56	6.22	2.94	5.11	5.3	1.75	5.94	1.99	5.17
CCTATTAGTTGACCATAAGGGCACCCGAAGCTCG	0.765	0.567	0.422	0.491	0.755	0.457	0.534	0.375	0.138	0.172	-0.198	0.504	0.132	0.825	1.88	0.521	0.781	0.981	1.56	1.2
TCATATAGGTAAACAGGTGAAAGTGCGTAAGTTA	1.13	1.29	0.37	1.13	0.114	3.19	4.88	5.09	4.64	5.1	4.84	4.9	1.29	1.03	1.33	1.04	0.631	1.27	1.75	0.94
AGAGTGAGGTTAAGATCAGGGAAACAGAATACAT	2.54	2.17	0.665	2.44	1.09	3.15	1.43	2.13	0.952	1.36	0.514	1.39	0.929	0.933	1.63	1.62	1.51	2.02	1.55	2.38

— the supplement of paper PMC6555819
